In the library only some 19% were active in any assay of this set; here they are far more common.
HT1080-NT tox – kills 2HG-producing HT-1080-NT fibrosarcoma cells. AID 686970. hit rate 1.6% among 360,000. HT-1080-NT fibrosarcoma viability, CellTiter-Glo ATP luminescence, 48 h. Potency, µM (doses to about 46.1 µM), for inactives: at the top dose activity, negative = less viability, usual class: cytotoxic;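 also: NT is the 2HG producing partner of a matched IDH1 knockdown line; 0% = DMSO-treated cells and -100% = media-only wells without cells; nearly all actives have a fitted effect of over 55% in size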
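750 cells/well, RPMI + 5% FBS; 2 h settle, compound pin-transfer, 48 h at 37 degrees C. CellTiter-Glo 10 min RT, luminescence. Normalized to DMSO and media-only wells.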
DT40 TDP1 CPT – DT40-hTDP1 cell growth loss with CPT; chicken DT40 Tdp1-/-;hTDP1 cells + 20 nM CPT, ATP luminescence, 48 h; Potency, µM (top dose mostly 46.2 µM), inactives show at the highest dose activity change, negative = growth inhibition, actives largely listed as inhibitors; hit rate 12% among 420,000; AID 686979; also: nearly all actives have a fitted effect of over 55% in size
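Chicken DT40 Tdp1-/- cells stably complemented with human TDP1 were seeded at 400 cells/well in medium containing 20 nM camptothecin, exposed to pin-transferred compounds, and grown at 37 °C for at least 48 hr. Viability was read as ATP luminescence.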
KB-3-1 tox – KB-3-1 parental cell cytotoxicity | KB-3-1 viability, CellTiter-Glo ATP luminescence, 72 h | Potency, µM (highest dose often 46.1 µM), actives largely listed as cytotoxic | hit rate 1.4% among 400,000; also: nearly all actives have a fitted effect of over 60% in size
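Luminescent ATP read-out (CellTiter-Glo) measures survival of drug-naive KB-3-1 cells after 72 h compound exposure at 37 °C. Titration series was screened from lowest to highest concentration, with DMSO vehicle plates as background controls.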
KB-V1 MDR tox – kills drug-selected multidrug resistant KB-V1 cells | AID 1347076 | Potency, µM (top dose mostly 46.1 µM), actives largely listed as cytotoxic | hit rate 3.4% among 400,000 | KB-V1 MDR cells viability, CellTiter-Glo, 72 h; also: nearly all actives have a fitted effect of over 60% in size
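qHTS viability screen in drug-selected KB-V1 MDR cells: 72 h compound treatment at 37 degrees C, ATP luminescence end point.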
HT1080 IDH1KD tx – kills HT-1080 cells with IDH1 knockdown | hit rate 2% among 360,000 | Potency, µM (series often up to 46.1 µM), without a hit: at the top dose activity, negative = toxicity, most hits filed as cytotoxic | HT-1080 IDH1 knockdown viability, ATP luminescence, 48 h;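 also: 0% = DMSO wells and -100% = cell-free medium wells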
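% activity derives from luminescence (CellTiter-Glo), normalised to DMSO and no-cell wells. HT-1080-IDH1KD cells, 750/well, had 48 h compound exposure at 37 °C.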
TDP1 cell noCPT – qHTS for Inhibitors of human tyrosyl-DNA phosphodiesterase 1 (TDP1): qHTS in cells in absence of CPT | DT40 Tdp1-/- hTDP1 cells, no CPT, ATP luminescence, 48 h | Potency, µM (series often up to 46.2 µM), for inactives: at the highest dose activity change, negative = growth inhibition, hits mostly inhibitors | hit rate 15% among 420,000 | AID 686978, 2013; also: nearly all actives have a fitted effect of over 55% in size
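Chicken DT40 Tdp1-/- cells complemented with human TDP1, screened without camptothecin (DMSO vehicle only), 400 cells/well. Compounds pin-transferred, cells incubated at 37 °C for at least 48 hr. Growth read as ATP-dependent luminescence (CellTiter-Glo, 30 min at RT).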
* = called active by the depositor; i = inactive; ? = inconclusive; . = not tested or not shown; [ ] = another dose, or the depositor's remark. Calls follow the shape of the dose curve; as a rule, active = well fitted curve in the direction sought with a large enough effect; inconclusive = small, poorly fitted or top-dose-only effect, or another doubt; inactive = no such curve, though single readings can be large; an effect the other way counts as inactive or inconclusive. Unless noted, % is scaled to controls: 0 for no effect and ±100 for the full control effect; potency is read from the fitted curve at half-maximal effect.

SMILES	HT1080-NT tox	DT40 TDP1 CPT	KB-3-1 tox	KB-V1 MDR tox	HT1080 IDH1KD tx	TDP1 cell noCPT
O=C(CCc1nnc(CCCCc2ccccc2)o1)N1CCCC(O)C1 (stereo not drawn)	9%	-3%	i	i	1%	16%
N/C(=C\C(=O)c1cc(Cl)ccc1O)C(Cl)(Cl)Cl	8.2µM*	3.7µM*	?	7.3µM*	13µM*	3.3µM*
CC(=O)c1cccc(NC(=O)N2CCC(NC(=O)C34CC5CC(CC(C5)C3)C4)CC2)c1	-2%	3%	i	?	-3%	?
COc1ccc(N2CCN(C(=O)COC(=O)CNC(=O)c3ccc(C)cc3)CC2)cc1	2%	-17%	i	i	11%	-12%
COCCNC(=S)Nc1ccccn1	4%	6%	i	i	9%	15%
CC(C)N1CCC1(C)C(=O)Nc1cccc2ccccc12 (stereo not drawn)	1%	?	i	i	-3%	?
CCOC(=O)Cc1nc2ccccc2[nH]1	18%	-16%	i	i	1%	-24%
Nc1nc2c(F)cccc2s1	3%	-3%	i	i	13%	2%
COc1ccc(NS(=O)(=O)c2ccc(N3CCCCC3)c(N)c2)cc1	-19%	2.6µM*	21µM*	?	-26%	1.3µM*
COc1cccc(N2C(=O)C(CC(=O)Nc3ccccc3)N(CCc3sccc3C)C2=O)c1 (stereo not drawn)	.	18µM*	i	i	.	?
CCCCC1=CC2=C(c3ccco3)C(=O)C(C)(OC(=O)c3ccc(OC)cc3)C(=O)C2=CN1C1CCCCC1 (stereo not drawn)	14%	4.6µM*	i	i	-3%	4.6µM*
CC(C)(C)c1cccc(S(=O)(=O)N2CCN(c3nc(-c4cccs4)nc4ccccc34)CC2)c1	17%	?	.	.	4%	?
COc1ccc(OC)c(N2C(=O)CC(Cc3ccc(Cl)cc3)C2=O)c1 (stereo not drawn)	2%	-9%	i	i	-1%	-24%
O=C(CN1C(=O)c2ccccc2C1=O)NCC(=O)Nc1ccccc1	14%	-10%	i	i	?	-8%
COc1ccc(N2CCN(C(=O)c3oc4ccccc4c3NC(=O)CCc3cc(OC)no3)CC2)cc1	10%	?	i	i	-1%	-21%
CCS(=O)(=O)c1ncc(Cl)c(C(=O)N2CCN(c3ccc(OC)cc3)CC2)n1	.	?	.	.	.	4.1µM*
CC1(C)Oc2ccccc2OC1(O)c1ccc2ccccc2n1 (stereo not drawn)	-12%	?	i	i	-11%	18µM*
O=C(COc1ccccc1)Nc1nc2ccccc2[nH]1	5%	?	i	i	7%	16µM*
CC(C)[C@H](NC(=O)c1ccccc1Cl)C(=O)Nc1nc(-c2ccccn2)cs1	?	5.8µM*	i	?	?	5.8µM*
CCCc1cc(C(=O)N2CCN(S(=O)(=O)c3ccc(OC)c(OC)c3)CC2)cs1	-16%	?	i	5.2µM*	-28%	?
CCOC(=O)c1noc2ncn(CC(=O)Nc3ccc(OC)c(Cl)c3)c(=O)c12	.	.	i	i	.	.
O=C(COC(=O)CCC(=O)c1cccs1)Nc1ccc(F)c(F)c1F	0%	-2%	i	i	-1%	-15%
N#CCCN1CCN(C2=NC(=O)/C(=C\c3cccs3)S2)CC1	5%	20%	i	?	4%	-3%
CC(O)(COc1ccccc1)c1ccc2c(c1)CN(Cc1cccn1-c1ccccn1)CCO2 (stereo not drawn)	.	-11%[9.04 µM]	.	.	.	16µM*
COc1ccc(CCN(C(=O)C(F)(F)F)C(C(=O)NC2CCCCC2)c2cccs2)cc1 (stereo not drawn)	1%	7.3µM*	i	i	1%	4.6µM*
SMILES	HT1080-NT tox	DT40 TDP1 CPT	KB-3-1 tox	KB-V1 MDR tox	HT1080 IDH1KD tx	TDP1 cell noCPT
CN1/C(=C\C(=S)NC(=O)c2ccccc2Cl)C(C)(C)c2ccccc21	-19%	7.3µM*	?	i	-19%	4.6µM*
CC(=O)/C(=N/Nc1ccccc1[N+](=O)[O-])N1CCCc2ccccc21	-4%	6%	i	i	-29%	-10%
COc1ccc(OC)c(NC(=O)COC(=O)CCNc2ccccc2OC)c1	10%	3%	i	i	5%	-3%
Cn1c(=O)c2cc(NC(=O)NCc3ccc(Cl)cc3Cl)ccc2n1Cc1ccc(F)cc1	-29%	?	?	i	?	?
CSc1ncnc2c1ncn2CCCNCCc1ccccn1	-1%	6%	i	i	-2%	7%
CSc1ncc(C(=O)Nc2cccnc2)c(C(F)(F)F)n1	5%	-11%	i	i	11%	-1%
N#CCOC(=O)c1cc(S(=O)(=O)N2CCCCC2)ccc1N1CCOCC1	1%	-23%	?	i	7%	16%
CN1CCN(C2=C(Cl)C(=O)N(c3ccc(Cl)c(Cl)c3)C2=O)CC1	?	29µM*	i	i	?	?
CC1CCN(S(=O)(=O)c2cc(C(=O)N3CCN(c4ncccn4)CC3)ccc2Br)CC1	-1%	?	i	i	-20%	23µM*
Cc1c(/C=C/C(=O)c2ccccc2)cnn1C	-2%	?	i	i	1%	?
O=C(CSc1nnc(CNC(=O)c2ccccc2F)o1)NC1CCCC1	9%	-1%	i	i	16%	13%
c1ccc(-n2ncc3c(N4CCN(CCOc5cccc6ccccc56)CC4)ncnc32)cc1	0%	16µM*	?	i	-4%	26µM*
Cc1nc2ccccc2n1C1CCN(CC(=O)Nc2ccccc2Br)CC1	?	?	?	i	?	13µM*
c1ccc(N2CCN(CC3CCCCC3)CC2)cc1	1%	-16%	i	i	-13%	3%
CC1CCCC(C)N1C(=O)Cn1cc(C#N)c2ccccc21 (stereo not drawn)	1%	-5%	i	i	1%	-19%

Screening results (PubChem BioAssay)
